Experimental data from PubChem BioAssay.
Active and inactive are the calls of the source. Unless noted, how the calls were made is not given here.

Tests used:
[1] = compound effects on lung adenocarcinoma cell viability – A549, calcein-AM fluorescence, 48 h, basal, profiling panel (AID 1162); settings: higher = more signal; further: test concentration not given here
[2] = compound effects on differentiated 3T3-L1 adipocyte viability – cell-based, 3T3-L1 adipocytes, calcein-AM fluorescence, 48 h, basal, profiling panel (AID 1163); settings: 3T3-L1 adipocytes viability, higher = more signal; further: test concentration not given here
[3] = compound effects on hepatocellular carcinoma cell viability – HepG2, calcein-AM fluorescence, 48 h, basal, profiling panel (AID 1164); settings: higher = more signal; further: test concentration not given here
[4] = compound effects on multiple myeloma cell viability – MM1S, calcein-AM fluorescence, 48 h, basal, profiling panel (AID 1165); settings: higher = more signal;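 further: viability of MM1S multiple myeloma cells under basal unstimulated conditions; test concentration not given here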
[5] = calcein-AM signal in unstimulated myeloma cells – cell-based, calcein-AM fluorescence, 48 h, PK04 Diversity Set, profiling panel (AID 1166); settings: RPMI8226 myeloma viability, higher = more signal;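 further: cells grown under basal conditions without added stimulus; test concentration not given here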
[6] = JC-1 mitochondrial signal, unstimulated HepG2 cells – cell-based, JC-1 fluorescence, 24 h, 100 nL compound, profiling panel (AID 1167); settings: HepG2 mitochondrial potential, higher = more signal; further: test concentration not given here
[7] = JC-1 mitochondrial signal, unstimulated adipocytes – cell-based, JC-1 fluorescence, 3T3-L1 adipocytes, 24 h, 100 nL compound, profiling panel (AID 1168); settings: JC-1 mitochondrial fluorescence, higher = more signal, called active from +8 up or from −8 down; further: test concentration not given here
[8] = JC-1 mitochondrial signal, unstimulated myeloma cells – cell-based, JC-1 fluorescence, RPMI8226, 24 h, 100 nL compound, profiling panel (AID 1169); settings: JC-1 mitochondrial potential fluorescence, higher = more signal; further: test concentration not given here
[9] = JC-1 mitochondrial signal, unstimulated MM1S myeloma – cell-based, JC-1 fluorescence, 24 h, 100 nL compound, profiling panel (AID 1170); settings: MM1S mitochondrial potential, higher = more signal; further: test concentration not given here
[10] = resazurin metabolic signal in A549 cells – cell-based, resazurin fluorescence, 24 h, PK04 Diversity Set, profiling panel (AID 1171); settings: A549 viability, higher = more signal, called active from +8 up or from −8 down; further: test concentration not given here
[11] = resazurin metabolic signal in HepG2 cells – cell-based, resazurin fluorescence, 24 h, PK04 Diversity Set, profiling panel (AID 1172); settings: HepG2 viability, higher = more signal; further: test concentration not given here
[12] = budding yeast growth changes without added modifier – OD600, strain BY4716, 24 h, basal condition, primary screen (AID 1173); settings: S. cerevisiae BY4716 growth, OD600, 24 h; higher = more signal, called active from +8 up or from −8 down
[13] = viability profiling in MM1S myeloma cells – cell-based, resazurin fluorescence, basal, 24 h, PK04 Diversity Set, profiling panel (AID 1174); settings: higher = more signal, called active from +8 up or from −8 down; further: test concentration not given here
[14] = biological target: Dihydroorotate dehydrogenase (quinone), mitochondrial (Plasmodium falciparum (isolate 3D7)) (UniProt Q08210); test: inhibition of P. falciparum DHODH – biochemical, C-terminal His tag, absorbance 600 nm, primary screen (AID 1175); settings: PfDHODH enzyme, DCIP absorbance 600 nm; higher = more signal, called active from +8 up or from −8 down;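 further: recombinant parasite enzyme with a five histidine tag at its C terminus; test concentration not given here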
[15] = inhibition of PAO1 biofilm formation – strain PAO1, LB-PBS medium, absorbance 600 nm, primary screen (AID 1176); further: test concentration not given here; settings: P. aeruginosa PAO1 growth/biofilm, A600, 12 h; higher = more signal
[16] = growth modulation of vineyard yeast isolate – strain RM11-1a, OD600, basal, 24 h, primary screen (AID 1177);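 further: cultures grown under basal conditions with no added stressor; test concentration not given here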; settings: S. cerevisiae RM11-1a growth, OD600, 24 h; higher = more signal, called active from +8 up or from −8 down
[17] = growth of efflux-deficient E. coli DRC39 – strain DRC39, OD650, 24 h, E. coli filamentation inducers, primary screen (AID 1178);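 further: growth measured as culture turbidity by optical density at 650 nm; test concentration not given here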; settings: E. coli DRC39 acrAB, higher = more signal, called active from +8 up or from −8 down
[18] = growth of efflux-deficient E. coli DRC39 – strain DRC39, OD650, 48 h, E. coli filamentation inducers, primary screen (AID 1179);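 further: screen aims at cell division blockers that make cells filament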; settings: E. coli DRC39 delta-acrAB growth, higher = more signal, called active from +8 up or from −8 down
[19] = viability profiling in RPMI8226 myeloma cells – cell-based, resazurin fluorescence, basal, 24 h, PK04 Diversity Set, profiling panel (AID 1180); settings: higher = more signal;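 further: RPMI8826 multiple myeloma cell line at 5000 cells per well; test concentration not given here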
[20] = biological target: E3 ubiquitin-protein ligase XIAP (Homo sapiens) (UniProt P98170); test: small molecules binding XIAP protein – biophysical, small-molecule microarray, fluorescence 635 nm, primary screen (AID 1181); settings: higher = more signal;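 further: score merges 667 nm emission and signal to noise over triplicate slides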
Sequence of E3 ubiquitin-protein ligase XIAP (Homo sapiens) (P98170 whole entry, looked up): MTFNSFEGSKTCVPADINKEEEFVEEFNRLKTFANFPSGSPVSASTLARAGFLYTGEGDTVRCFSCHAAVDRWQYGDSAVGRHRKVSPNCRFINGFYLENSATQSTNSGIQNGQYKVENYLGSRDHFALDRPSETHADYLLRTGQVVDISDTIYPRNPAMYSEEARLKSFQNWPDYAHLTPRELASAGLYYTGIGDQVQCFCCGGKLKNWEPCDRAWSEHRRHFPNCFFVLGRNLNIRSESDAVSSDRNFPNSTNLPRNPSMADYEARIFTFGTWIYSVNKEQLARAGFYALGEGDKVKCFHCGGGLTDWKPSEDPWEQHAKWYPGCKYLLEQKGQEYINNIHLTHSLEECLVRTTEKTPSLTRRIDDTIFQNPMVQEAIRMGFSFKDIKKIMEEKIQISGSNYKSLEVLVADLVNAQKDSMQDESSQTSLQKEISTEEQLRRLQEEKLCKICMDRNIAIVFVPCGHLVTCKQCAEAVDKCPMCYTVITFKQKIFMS

Sequence of Dihydroorotate dehydrogenase (quinone), mitochondrial (Plasmodium falciparum (isolate 3D7)) (Q08210 whole entry, looked up): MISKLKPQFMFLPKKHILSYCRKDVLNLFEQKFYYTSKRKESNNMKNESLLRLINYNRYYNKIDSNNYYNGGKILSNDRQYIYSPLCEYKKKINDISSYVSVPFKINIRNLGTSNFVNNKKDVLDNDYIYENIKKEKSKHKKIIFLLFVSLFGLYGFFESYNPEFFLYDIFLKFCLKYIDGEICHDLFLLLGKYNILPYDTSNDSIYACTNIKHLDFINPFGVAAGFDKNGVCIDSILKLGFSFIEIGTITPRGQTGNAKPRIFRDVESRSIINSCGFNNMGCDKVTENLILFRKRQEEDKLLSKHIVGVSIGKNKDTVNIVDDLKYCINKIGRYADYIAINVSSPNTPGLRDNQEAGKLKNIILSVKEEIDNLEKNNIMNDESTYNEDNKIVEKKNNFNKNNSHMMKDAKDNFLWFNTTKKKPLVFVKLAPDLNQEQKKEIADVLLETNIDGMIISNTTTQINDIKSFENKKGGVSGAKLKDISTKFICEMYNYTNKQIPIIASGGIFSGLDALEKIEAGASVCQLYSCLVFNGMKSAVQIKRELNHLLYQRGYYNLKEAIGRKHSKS

Structure (SMILES)	z-score [1]	z-score [2]	z-score [3]	z-score [4]	z-score [5]	z-score [6]	z-score [7]	z-score [8]	z-score [9]	z-score [10]	z-score [11]	z-score [12]	z-score [13]	composite z-score [14]	z-score [15]	z-score [16]	z-score [17]	z-score [18]	z-score [19]	composite z-score [20]
COC(=O)C1=CC(CCCO)=CC(c2cccs2)N(Cc2cc3c(cc2Br)OCO3)C=C1C(=O)OC (stereo not given)	0.236	0.425	0.897	-1.26	-0.188	0.725	-0.253 (inactive)	-0.131	0.398	-0.0673 (inactive)	-0.245	-0.23 (inactive)	0.182 (inactive)	-0.851 (inactive)	0.173 (inactive)	1.92 (inactive)	0.404 (inactive)	-0.372 (inactive)	0.365	0.344
O=C1O[C@H](c2ccccc2)[C@H](c2ccccc2)N2[C@H]1[C@@H](C(=O)N1CCN(c3ncccn3)CC1)[C@]1(C(=O)Nc3ccc(C#CCCO)cc31)[C@H]2c1ccc(O)cc1	0.356	0.255	0.775	-0.0982	-0.26	-0.19	-0.501 (inactive)	-0.443	-0.0233	1.59 (inactive)	0.0071	0.298 (inactive)	0.34 (inactive)	0.438 (inactive)	0.462 (inactive)	0.254 (inactive)	-0.386 (inactive)	-0.395 (inactive)	0.186	-0.088
CCCCCC1=C2CNC(Cc3ccccc3)(C(=O)OC)C=C2C(C)C1=O (stereo not given)	-1.33	0.598	-1.14	-2.69	-3.65	1.14	-1.55 (inactive)	-0.608	-0.32	-0.605 (inactive)	-1.19	1.36 (inactive)	-1.79 (inactive)	-0.461 (inactive)	0.026 (inactive)	0.546 (inactive)	-0.767 (inactive)	-0.217 (inactive)	-1.5	-0.138
O=C(NCC(O)CO)[C@@]1(CCS(=O)(=O)c2ccccc2)N=C(c2ccc(OCCCO)cc2)O[C@H]1c1ccccc1 (stereo not given in full)	0.433	0.719	-0.4	-1	-2.47	0.956	-0.874 (inactive)	-0.694	-0.745	-0.0521 (inactive)	-0.748	-0.386 (inactive)	-0.133 (inactive)	-0.637 (inactive)	0.618 (inactive)	-0.707 (inactive)	0.107 (inactive)	-0.618 (inactive)	-0.195	0.0341
O=C1[C@H]2C=C(I)[C@H](C[C@@H]2OCCCCCCO)[C@@]12CO2	0.249	-0.0741	-0.394	-1.22	-0.273	-1.58	0.0285 (inactive)	-0.264	-0.571	0.339 (inactive)	0.21	-1.77 (inactive)	-0.394 (inactive)	0.742 (inactive)	1.13 (inactive)	-0.473 (inactive)	-0.875 (inactive)	-0.482 (inactive)	-0.658	-0.109
O=C1[C@H]2C=C(I)[C@H](C[C@@H]2c2ccccc2)[C@@]12CO2	-1.3	-0.417	-0.382	-3.18	-3	-1.74	0.789 (inactive)	-1.2	-1.32	-0.122 (inactive)	-0.488	-11.5 (active)	-0.886 (inactive)	-0.376 (inactive)	0.236 (inactive)	-2.23 (inactive)	-0.791 (inactive)	-1.24 (inactive)	-0.603	-0.223
CC(C)=CCCC(C)=CC(O)C1C=CC2C(=O)NC(=O)C2N1Nc1ccc(Cl)cc1Cl (stereo not given)	-0.483	-0.0042	-1.62	-3.76	-4.11	-3.49	-0.947 (inactive)	-0.238	-0.506	-0.577 (inactive)	-1.66	-4.77 (inactive)	-1.56 (inactive)	0.112 (inactive)	1.01 (inactive)	0.432 (inactive)	-0.0552 (inactive)	-0.797 (inactive)	-1.73	-0.0326
C=C(COC)C(=O)CC[C@@H](OC(C)=O)c1ccccc1OCCO	0.177	1.37	-0.601	-3.28	-1.75	0.143	-0.22 (inactive)	-0.557	-1.82	0.837 (inactive)	0.463	-0.947 (inactive)	-0.851 (inactive)	-1.34 (inactive)	0.166 (inactive)	-1.56 (inactive)	0.661 (inactive)	-0.061 (inactive)	-1.09	-0.102
C[C@@H]1ON(c2ccc(I)cc2)[C@H](c2cccc(NC(=O)OCC3c4ccccc4-c4ccccc43)c2)[C@H]1C(=O)N1C(=O)OC[C@H]1Cc1ccccc1	1.25	0.575	0.671	-0.749	-0.326	-0.194	1.54 (inactive)	-1.19	1.78	0.623 (inactive)	0.742	-1.04 (inactive)	0.965 (inactive)	0.14 (inactive)	0.13 (inactive)	0.774 (inactive)	1.32 (inactive)	0.818 (inactive)	1.06	-0.412
CC(C)N1C(=O)C[C@@](C(=O)NCCN2CCOCC2)(c2ccc([N+](=O)[O-])cc2)[C@H]1c1ccc(CO)cc1	-0.827	-0.641	-0.235	-0.617	0.0859	0.0432	-0.279 (inactive)	-0.95	-0.672	1.05 (inactive)	1.68	-1.39 (inactive)	0.795 (inactive)	-0.1 (inactive)	-0.838 (inactive)	-0.291 (inactive)	0.0506 (inactive)	0.445 (inactive)	1.23	-0.0747
C=C(CCCC)/C(=C/C[C@@H](OC(C)=O)c1ccc(CO)o1)c1cnc2ccccc2c1	0.159	1.04	-0.042	-1.56	-1.52	-0.462	-0.583 (inactive)	-0.133	-1.12	-1.29 (inactive)	-1.53	-0.293 (inactive)	-0.291 (inactive)	-6.85 (inactive)	0.0022 (inactive)	0.324 (inactive)	-1.1 (inactive)	-0.856 (inactive)	-0.521	0.1
N#Cc1ccc(-c2cccc(=O)o2)cc1	-0.719	-1.13	0.37	-0.0271	-0.394	-0.875	0.492 (inactive)	0.0366	-0.548	-0.0498 (inactive)	-0.518	-0.923 (inactive)	0.141 (inactive)	-0.578 (inactive)	0.0767 (inactive)	0.719 (inactive)	-1.1 (inactive)	-0.0301 (inactive)	-0.389	-0.0085
COC(=O)[C@@]1(Cc2ccc(F)cc2)[C@H]2c3cc(C(=O)N4CCCC4)n(Cc4cc(F)cc5c4OCOC5)c3C[C@H]2CN1C(=O)c1ccccc1	-1.14	0.364	-1.02	-1.54	-1.55	3.05	-0.484 (inactive)	-0.512	-0.744	-1.02 (inactive)	-1.29	1.9 (inactive)	-0.931 (inactive)	-0.224 (inactive)	-0.25 (inactive)	1.31 (inactive)	0.462 (inactive)	-1.11 (inactive)	-2.88	0.334
COCCOC(=O)N1C(=O)[C@@]2(c3cc(C#CCCO)ccc31)[C@H](c1ccccc1OCCO)N1[C@H](c3ccccc3)[C@H](c3ccccc3)OC(=O)[C@H]1[C@@H]2C(N)=O	0.49	1.8	-0.112	-1.49	-4.2	0.446	1 (inactive)	-1.22	-1.12	-0.0131 (inactive)	-0.0989	1.42 (inactive)	-1.49 (inactive)	-0.0125 (inactive)	-0.0199 (inactive)	2.34 (inactive)	0.641 (inactive)	-0.605 (inactive)	-1.45	-0.02
NC(=O)N1C(=O)C2C(C1=O)C1C=C(CCCO)C2C(c2ccc(CN3CCCC3)cc2)N1Cc1sc2ccccc2c1Cl (stereo not given)	-0.142	-0.501	-0.389	-2.67	0.0222	0.916	-0.753 (inactive)	0.0845	0.423	-0.301 (inactive)	-0.968	-2.06 (inactive)	-1.29 (inactive)	0.574 (inactive)	0.0721 (inactive)	-0.243 (inactive)	-0.291 (inactive)	-0.693 (inactive)	-1.04	-0.167
CC(C)NC(=O)[C@@]1(C)c2ccccc2C(=O)N(Cc2ccccc2)[C@H]1c1ccc(CO)cc1	0.389	0.714	1.41	0.579	0.38	2.88	1.49 (inactive)	-0.197	1.02	-0.268 (inactive)	0.107	-0.177 (inactive)	0.782 (inactive)	-1.48 (inactive)	0.5 (inactive)	-1.29 (inactive)	0.4 (inactive)	0.988 (inactive)	0.453	-0.287
COC(=O)[C@]1(Cc2ccccc2)N=C(c2ccc(OCCCO)cc2)O[C@@H]1c1ccccc1CN=[N+]=[N-]	-3.63	0.748	-5.37	-3.55	-3.97	-2.4	-0.876 (inactive)	-1.12	-1.34	-4.59 (inactive)	-4.19	-0.813 (inactive)	-8.88 (active)	1.94 (inactive)	1.84 (inactive)	2.72 (inactive)	1.28 (inactive)	-0.88 (inactive)	-7.14	0.0159
